# ELG1 repair inh – qHTS screen for small molecules that inhibit ELG1-dependent DNA repair in human embryonic kidney (HEK293T) cells expressing luciferase-tagged ELG1; HEK293T ELG1-luciferase reporter, luminescence, 16 h; DNA damage induced by 5-fluorouridine; Potency, µM (highest dose often 46.1 µM), for the others: at the top dose activity change, negative = inhibition, actives largely listed as inhibitors; 2.3% of 330,000 active; also: % is scaled to controls: 0 for no effect and ±100 for the full control effect; nearly all actives have a fitted effect of over 55% in size
#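 In this reporter screen, reduction of luminescence relative to DMSO vehicle indicated activity. Compounds and 5-fluorouridine were added together to 2,000 cells per well, incubated for 16 hr at 37 °C, then developed with ONE-Glo.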
# KB-3-1 cytotox – qHTS assay for MDR1-selective chemotherapeutics: Primary screen using the parental adenocarcinoma cell KB-3-1 | KB-3-1 viability, CellTiter-Glo ATP luminescence, 72 h | Potency, µM (top dose mostly 46.1 µM), hits mostly cytotoxic | 1.4% of 400,000 active; also: % is scaled to controls: 0 for no effect and ±100 for the full control effect; nearly all actives have a fitted effect of over 60% in size
#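 Multi-concentration cytotoxicity screen in KB-3-1 cells grown in DMEM lacking phenol red with 10% FBS. After 72 h at 37 °C with compound, ATP-dependent luminescence was recorded.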
# KB-V1 MDR tox – qHTS assay for MDR1-selective chemotherapeutics: Primary screen using the drug-selected MDR subline cells KB-V1. 3.4% of 400,000 active. KB-V1 MDR cells viability, CellTiter-Glo, 72 h. Potency, µM (doses to about 46.1 µM), usual class: cytotoxic; also: % is scaled to controls: 0 for no effect and ±100 for the full control effect; nearly all actives have a fitted effect of over 60% in size
#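 Luminescent ATP read-out (CellTiter-Glo, 10 min) measures survival of drug-selected KB-V1 MDR cells after 72 h, 37 degrees C compound exposure. Medium: phenol-red-free DMEM, 10% FBS. Values from fitted concentration-response curves.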
# MCF10A rereplic – A quantitative high throughput screen for small molecules that induce DNA re-replication in MCF 10a normal breast cells; MCF 10A DNA re-replication, Hoechst nuclear intensity, 48 h; 2.9% of 350,000 active; Potency, µM (series often up to 46.1 µM), for the others: top-dose activity, positive = re-replication, hits mostly activators; AID 624296, 2012; also: % of control where 0% means no effect; nearly all actives have a fitted effect of over 50% in size
# SW480 rerep – A quantitative high throughput screen for small molecules that induce DNA re-replication in SW480 colon adenocarcinoma cells; 1.8% of 340,000 active; SW480 DNA re-replication, Hoechst DNA content imaging, 48 h; Potency, µM (top dose mostly 46.1 µM), for the others: at the top dose re-replication activation, hits mostly activators; also: % of control where 0% means no effect; nearly all actives have a fitted effect of over 55% in size
#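 First, 250 cells per well were seeded. Next, compound or vehicle (23 nL) was pinned in, plates sat 48 hr at 37 C. Finally Hoechst was added for 40 min before fluorescence scanning.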
# * marks the source's active call; other numbers are inactive results; i = inactive; u = inconclusive; x = not tested or not shown; ! = not active in a repeat; [ ] = dose if it differs, or a comment. In the library only some 8.1% were active in any assay of this set; here they are far more common. Calls follow the shape of the dose curve; as a rule, active = well fitted curve in the direction sought with a large enough effect; inconclusive = small, poorly fitted or top-dose-only effect, or another doubt; inactive = no such curve, though single readings can be large; an effect the other way counts as inactive or inconclusive. Potency is read from the fitted curve at half-maximal effect.
SMILES,ELG1 repair inh,KB-3-1 cytotox,KB-V1 MDR tox,MCF10A rereplic,SW480 rerep
Cc1ccc(CNc2ncnc3cc(Cl)ccc23)o1,-18%,u,21µM*,-15%,3%
Cc1n[nH]c(C)c1N1C(=O)c2cccc3c(N4CCCCCC4)ccc(c23)C1=O,u,i,21µM*,u,16%
Cc1ccnc(N/N=C/c2ccccc2)n1,u,i,i,2%,-4%
CC(=O)Nc1ccc2c(c1)Cc1cc(N3C(=O)C=CC3=O)ccc1-2,x,u,i,5.2µM*,13µM*
Cc1cccc(NC(=O)c2cccc(Cn3cc(Br)c([N+](=O)[O-])n3)c2)c1C,u,u,12µM*,-4%,-2%
CCCN(CC(=O)Nc1ccccc1C)C(=O)c1cc2ccccc2oc1=O,x,i,i,x,x
COc1cc(NC(=O)c2ccco2)c(C(=O)OCC(=O)c2c[nH]c3ccccc23)cc1OC,8.2µM*,i,i,23µM*,u
O=C(/C=C/c1ccc(O)cc1)c1ccc(NC2=C(N3CCCCC3)C(=O)c3ccccc3C2=O)cc1,2%,2.1µM*,u,6.5µM*,u
COc1ccccc1NC(=O)C(C)OC(=O)c1nc2nc(C)cc(C)n2n1 (configuration not stated),22%,i,i,-4%,-3%
CCCCCNC(=O)C(C#N)c1nc2ccccc2nc1N1CCCC1 (configuration not stated),14%,i,i,10µM*,u
CSCC[C@H](NC(=O)OC(C)(C)C)c1nnc(SCC(=O)N(C)C)o1,8%,i,i,-4%,3%
O=C(COC(=O)c1ccc(F)cc1)NCc1ccc(F)cc1,1%,u,u,-1%,3%
Cc1ccccc1CSCC(=O)c1c(N)n(C)c(=O)n(C)c1=O,4%,i,i,25%,-10%
CC(=O)c1ccc(N2CCN(C(=O)c3cc4ccc5cccnc5c4[nH]3)CC2)cc1,x,i,i,x,x
CCc1ccc(OCCCC(=O)Nc2ccc(S(=O)(=O)Nc3cc(C)nc(C)n3)cc2)cc1,-2%,i,i,-5%,-3%
CCN(C(=O)COc1ccc(C)cc1OC)c1cccc2ccccc12,-6%,i,12µM*,14%,-3%
CCCCN1CC(COCc2ccccc2)Oc2cccc(OCCN3C(=O)[C@@H]4[C@H](C3=O)C3C=C[C@H]4C3)c2S1(=O)=O (some centres not stated),x,u,15µM*,u,0%
CCN(CC(=O)NC(=O)NC1CCCC1)Cc1ccccc1,2%,i,u,1%,-6%
O=C(O)/C=C\C(=O)Nc1ccccc1C#Cc1ccc(Br)cc1,u,u,i,18µM*,u
CC1(C)N=C(c2ccccc2)C(c2ccccc2)=N1,x,i,i,5%,11%
Nc1cc(=O)[nH]c(SCC(=O)N2CCN(S(=O)(=O)c3ccc4ccccc4c3)CC2)n1,9%,i,i,3%,2%
O=C(Nn1c(SCc2ccc(F)cc2)nc2ccsc2c1=O)c1ccccc1,22%,i,4.1µM*,u,-3%
Cc1ccc(C2CC(=O)c3cnc(N4CCN(c5ccccc5)CC4)nc3C2)cc1 (configuration not stated),-17%,u,5.2µM*,13%,-11%
Cn1c(=O)c2c(nc(Oc3ccccc3)n2Cc2c(Cl)cccc2Cl)n(C)c1=O,x,i,u,x,x
CCN(CC(=O)Nc1ccc(NC(C)=O)cc1)C(=O)/C=C/c1c(C)nn(-c2ccc(F)cc2)c1Cl,5.8µM*,i,i,4%,-6%
SMILES,ELG1 repair inh,KB-3-1 cytotox,KB-V1 MDR tox,MCF10A rereplic,SW480 rerep
CCc1cccc(C)c1Nc1c(-c2cccc(O)c2)nc2nc(C)cc(C)n12,x,i,i,x,x
Cn1nc(C(=O)NNC(=O)COc2ccccc2)c2ccccc2c1=O,0%,i,i,5%,0%
O/N=C/c1ccc(OCc2ccccc2F)c(Cl)c1,u,u,16µM*,u,7%
CN(C)c1ccc(/C=C/c2ccnc3ccccc23)cc1,x,12µM*,u,x,x
COc1cc(Cl)c(NS(=O)(=O)c2ccc(-c3cnc(C4CC4)o3)cc2)c(OC)c1,x,1.6µM*,1µM*,x,x
COc1cc2nc(Nc3ccc(F)cc3)nc(N)c2cc1OC,u,i,i,u,u
O=C(c1ccc2c(c1)N(Cc1ccc(F)cc1)C(=O)c1ccccc1S2(=O)=O)N1CCCC1,x,i,i,x,x
O=[N+]([O-])c1ccc(/C=C/c2ccc3cccc([N+](=O)[O-])c3n2)cc1,10%,i,i,u,-14%
Cc1ccc2c(COC(=O)CNS(=O)(=O)c3ccccc3)cc(=O)oc2c1,u,i,u,14%,5%
COc1ccc(-c2cc(-c3c(O)c(OC)c4occc4c3OC)[nH]n2)cc1,-5%,u,13µM*,u,u
Cc1ccc(S(=O)(=O)c2cc3ccccc3oc2=Nc2ccc3c(c2)OCCO3)cc1,-13%,i,10µM*,2%,-3%
COc1cc(/C=N/Nc2nc3ccccc3s2)ccc1OC(=O)c1ccccc1F,u,u,u,21µM*,u
Cc1ccc(C)c(Cn2cnc3ccccc3c2=O)c1,x,i,i,x,x
O=C(c1cn(-c2ccccc2)nc1-c1cccs1)N1CCOCC1,1%,i,u,1%,-2%
CCCCN(CCCC)S(=O)(=O)c1ccc(C(=O)Nc2nnc(CSC)o2)cc1,-3%,u,u,10µM*,u
Cc1cccc(C)c1NC(=O)CSc1cc(C(=O)c2nccn2C)c2ccccc2n1,15µM*,i,u,11%,4%
Cc1ccc(CNC(=O)C2COc3ccccc3C2)cc1 (configuration not stated),x,i,i,x,x
C=CCc1cc(C(=O)N2CCCCC2)ccc1O,u,u,21µM*,-1%,1%
CCOc1ccc(C(=O)NCC(=O)NCCSc2ccc(Br)cc2)cc1OCC,x,i,3.7µM*,2%,-6%
CCOC(=O)Cc1c(-c2cccc(Br)c2)nc2c3ccccc3ccn12,x,i,i,x,x
CC(C)NS(=O)(=O)c1ccc(CCC(=O)Nc2cc(Cl)ccc2Oc2ccccc2)cc1,u,u,i,18%,5%
